FMDV antiviral = High Throughput Screening for Foot and Mouth Disease Virus Antivirals; FMDV antiviral cell-based qHTS; Potency, µM (series often up to 57.9 µM), without a hit: at the highest dose activity change, negative = inhibition, actives largely listed as inhibitors; 1.2% of 410,000 active; AID 1159524, 2015; calls by dose curve; tested in HEK293T cells; further: read-out not given here; potency means the concentration at half of the fitted maximal effect; nearly all actives have a fitted effect of over 45% in size
LASV entry inh = qHTS for Inhibitors of binding or entry into cells for Lassa Virus. AID 540256, 2011. 1.2% of 300,000 active. Potency, µM (titrated, usually from 37.9 µM), for the others: at the top dose activity change, negative = inhibition, usual class: inhibitors. Lassa virus pseudotype entry inhibition, cell reporter; calls by dose curve; tested in HEK293 cells; further: potency means the concentration at half of the fitted maximal effect; nearly all actives have a fitted effect of over 50% in size
MARV entry inh = qHTS for inhibitors of binding or entry into cells for Marburg Virus; Marburg virus pseudotyped entry inhibition, cell reporter; Potency, µM (highest dose often 37.8 µM), for inactives: at the top dose activity change, negative = inhibition, hits mostly inhibitors; 1.8% of 300,000 active; AID 540276, 2011; calls by dose curve; tested in HEK293 cells; further: potency means the concentration at half of the fitted maximal effect
Vaccinia Venus = qHTS for Stage-Specific Inhibitors of Vaccinia Orthopoxvirus: Venus Reporter Primary qHTS | Potency, µM (top dose mostly 36.5 µM), without a hit: top-dose activity change, negative = inhibition, hits mostly inhibitors | AID 720580, 2013 | Vaccinia virus Venus reporter expression, fluorescence | 0.46% of 330,000 active; calls by dose curve; tested in A549 cells; further: potency means the concentration at half of the fitted maximal effect; nearly all actives have a fitted effect of over 30% in size
Vaccinia mCherry = qHTS for Stage-Specific Inhibitors of Vaccinia Orthopoxvirus: mCherry Reporter Primary qHTS; 0.63% of 310,000 active; Vaccinia virus mCherry reporter infection, fluorescence; Potency, µM (doses to about 36.5 µM), inactives show at the top dose activity change, negative = inhibition, usual class: inhibitors; calls by dose curve; tested in A549 cells; further: potency means the concentration at half of the fitted maximal effect; nearly all actives have a fitted effect of over 35% in size
HCMV antiviral = qHTS Assay for inhibitors of the human cytomegalovirus (HCMV); HFF cells, HCMV-luciferase reporter, 72 h; stronger effect = lower value; activity change, negative = inhibition, % at 57.5 µM; 4.5% of 410,000 active; AID 1259415, 2018; in the data active means activity change below about -60%; inconclusive means no clear call, values can overlap the other calls; inactive means above about -39%
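After 16 h attachment at 37C, HFF cells received test compound and HCMV-luciferase (1 PFU/cell); reporter luminescence read 72 h later, data normalized against buffer-only and known inhibitor Salinomycin.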
Active calls of the source: *; i = inactive; ? = inconclusive; . = no result shown; ! = not active in a repeat; [ ] = remark or other dose. Most compounds without a hit are left out; they make up all but 6.5% or so of the library. On the % scale 0 is the no-effect control and ±100 the full control effect.

SMILES	FMDV antiviral	LASV entry inh	MARV entry inh	Vaccinia Venus	Vaccinia mCherry	HCMV antiviral
COc1ccccc1NC(=O)Nc1ccc(F)c(F)c1	9.4%	-24.3%[46.1 µM]	-19.5%[46.1 µM]	-18.1%	-12.2%	-102.4*
O=C(NCCCCc1ccccc1)c1cccc(NC(=O)C2CC2)c1	-7.2%	.	.	-18.8%	i	9.3
FC(F)(F)c1ccc(N2CCN(c3cc(-c4ccccc4)nc4ncnn34)CC2)nc1	.	?	?	-5.3%	i	-97.8*
Cc1ccc(SCC(=O)NC(C)(C)C)cc1	66.9%	26.0%	10.2%	.	.	61.4
Cc1cccc(C)c1NC(=O)COC(=O)CCc1ccc(S(=O)(=O)N2CCCCC2)cc1	4.7%	-7.7%	10.5%	2.8%	i	1.4
NC(=S)NN=C1c2cc(Cl)ccc2-c2c1cc(Cl)cc2[N+](=O)[O-]	20µM*	0.3%	-23.9%	-17.3%	-16.2%	.
O=C1c2ccccc2C(=O)c2c1cccc2-n1nnc2ccccc21	-15.4%	8.2%	3.1%[46.1 µM]	-10.9%[7.34 µM]	-16.1%[7.34 µM]	-15.2
C=C1C(=O)[C@]23C[C@H]1CC[C@H]2[C@]1(C)[C@@H](O)CC[C@@](C)(C(=O)O)[C@H]1C[C@@H]3O	39.8µM*	.	.	-28.8%	?	-6.0
CC(=O)c1ccc(C(=O)N2CCC(CO)(Cc3cccc(C(F)(F)F)c3)CC2)cc1	-29.6%	?	?	-16.5%	-8.3%	-75.0*
CCOc1ccc(NC(=O)c2nc(S(=O)(=O)Cc3ccccc3C)ncc2Cl)cc1	.	.	.	-20.7%	14.1%	.
O=C(Nc1ccc(Cl)cc1)C1=Cc2cc(Cl)ccc2OC1	?	8.2%	0.5%	?	-20.4%[1.46 µM]	-24.0
O=C(N[C@@H]1c2ccccc2C2(CCN(C(=O)c3ccc4c(c3)OCCO4)CC2)[C@H]1O)c1cccnc1	-0.8%	.	.	6.1%	-1.7%	.
Cc1c(CCO)sc[n+]1CC(=O)c1ccccc1	.	.	.	-10.3%	-11.6%	.
Cc1oc(-c2ccccc2NC(=O)c2cccnc2)nc1CNC(=O)c1ccc(N(C)C)cc1	4.1%	.	.	-1.7%	-8.0%	.
COc1c(Cl)cc(-c2noc(C)c2C(=O)NCc2ccccc2)cc1Cl	-16.4%	.	-0.2%	-4.8%	1.2%	-68.3*
COc1ccc(C2=NN(C(=O)c3cccs3)C(c3ccccc3O)C2)cc1 (stereo not drawn)	-10.9%	.	.	?	?	-94.8*
O=C(c1ccc(Cn2c(=S)[nH]c3ccccc3c2=O)cc1)N1CCN(c2ccccn2)CC1	?	?	?	?	-23.9%	-65.3*
Cc1cnc(C)c(-c2cccc3c2OC(CNC(=O)c2cc(C)on2)C3)n1 (stereo not drawn)	15.4%	.	.	2.0%	-16.0%	.
CCCn1c(C(O)c2ccc(OC)c(OC)c2)nc2ccccc21 (stereo not drawn)	?	.	.	.	.	-68.7*
Oc1ccc(C[C@@H]2CNCCN2CCC23CC4CC(CC(C4)C2)C3)cc1	?	.	.	-26.3%	-10.9%	-87.0*
CC(C)CNCC(=O)N1c2ccccc2Sc2ccccc21	-5.7%	-5.5%	?	-16.1%	i	-71.4*
COc1ccc(NC(=O)CSc2c3c(nc4ccccc24)CCCC3)c(OC)c1	35.5µM*	?	?	-23.9%	-13.3%	24.5
CCOc1cc(/C=C2\C(=O)ON=C2c2ccccc2)cc(Br)c1O	11.2µM*	-3.4%	1.7%[46.1 µM]	60.9%	4.6%	-21.6
CCCN(Cc1ccccc1)C(=S)Nc1ccc(OC(F)F)cc1	70.4%	16.8%	?	-10.1%	-19.7%	14.9
Cc1cccc(C2C=C(c3ccc(C)c(C)c3)Nc3nnnn32)c1 (stereo not drawn)	7.0%	-26.4%[46.1 µM]	.	-24.2%	-26.2%	24.7
SMILES	FMDV antiviral	LASV entry inh	MARV entry inh	Vaccinia Venus	Vaccinia mCherry	HCMV antiviral
CN1CCN(c2ccc(C(=O)c3ccc(Br)cc3)cc2[N+](=O)[O-])CC1	?	16.3%	7.94µM*	-18.9%	-17.8%	-67.6*
N=c1c(C(=O)NCC2CCCO2)cc2c(=O)n3ccccc3nc2n1Cc1ccc(Cl)cc1 (stereo not drawn)	-15.1%	.	.	.	.	-83.3*
Cc1ccc2cc(C)c(NCCO)nc2c1	-8.0%	16.5%	?	?	.	-60.3*
COc1ccc(O[C@H]2C=C[C@@H](c3ccccc3)O[C@H]2COC(=O)CCC(C)=NO[C@H](C)CN2CCCc3nc(C)c(C)cc32)cc1	.	.	-24.2%[14.2 µM]	.	.	.
c1ccc(Nc2nc(NCc3ccco3)c3ccccc3n2)cc1	14.1µM*	12.6µM*	?	?	i	-66.2*
Cc1ccc(C)c(S(=O)(=O)Nc2ccc(C(=O)NCCCN3CCOCC3)cc2)c1	-5.5%	18.2%	0.2%[46.1 µM]	-5.9%	-22.7%	-17.1
Cc1ccc2nc(-c3ccccn3)c(Nc3ccccc3C)n2c1	?	?	8.9%[46.1 µM]	?	6.31µM*	-100.4*
CCOC(=O)c1c(-c2ccccc2)csc1NC(=O)CCN1C(=O)c2ccccc2C1=O	0.8%	10.0%	-0.8%	-10.2%	-5.8%	22.9
Cc1ccc(-c2onc(C)c2C)cc1S(=O)(=O)N1c2ccccc2CC1C (stereo not drawn)	?	-21.1%[46.1 µM]	.	-29.6%	?	-38.8
Cc1ccc(SCC(=O)NC2CCS(=O)(=O)C2)cc1 (stereo not drawn)	-2.3%	-1.2%[46.1 µM]	0.6%[46.1 µM]	-1.9%	i	-64.7*
N#CCCn1c(=O)cnc2cnc(Nc3ccccc3)nc21	3.0%	.	.	.	.	.
CC(=O)Nc1ccc(-c2ccnc3c2CC(C(=O)Nc2cccc(C(C)=O)c2)O3)cc1 (stereo not drawn)	-8.6%	.	.	-8.3%	i	19.2
Cn1cc(Cl)nc1[C@@H](O)c1ccccc1	.	.	27.6%	.	.	.
[O-]C1=N[N+](=C(c2ccccc2)c2ccccc2)C1	0.0%	.	.	-1.7%	-1.6%	-22.3
Cc1ccc(C(C)C)c(OCC(=O)Nc2ccccc2N2CCN(C)CC2)c1	31.6µM*	10µM*	?	?	.	-73.7*
Cc1c(O)ccc2c1OC(C)(C)CC2	.	.	.	-11.0%	-21.2%	.
CCOC(=O)C1(C)CCCN1C(=O)c1ccc(F)c(Cl)c1 (stereo not drawn)	-3.6%	.	.	-7.2%	i	10.7
c1ccc(CN=C2NN=C(c3cc4ccccc4o3)CS2)cc1	0.0%	?	?	-10.0%	-13.6%	-0.6
CC1CCN(C(=O)COc2ccc(S(=O)(=O)N3CCOCC3)cc2)CC1	-8.9%	6.4%	5.0%	-11.8%	i	-10.7
Cc1cc(C)c(C(=O)NC2CCCc3c2cnn3-c2cccc(C)c2C)o1 (stereo not drawn)	-17.0%	?	?	6.1%	-28.3%	-74.3*
Cc1ccc(O)cc1Nc1ccnc2cc(-c3ccccn3)ccc12	.	25µM*	.	.	.	.
CC[C@]12c3[nH]c4cc(-c5ccco5)ccc4c3CCN1C(=O)[C@@H](CC(=O)NCc1cccc(C(F)(F)F)c1)C[C@@H]2C(=O)N1CCN(C(=O)c2ccco2)CC1	?	.	.	?	12.6µM*	-2.5
Oc1c(Br)cc(/C=N/Nc2ccc(Cl)nn2)cc1Br	-10.7%	0.1%	9.2%	-8.5%	-14.8%	-14.5
COc1ccc(OCC(=O)N2N=C(C(F)F)CC2(O)C(F)F)cc1 (stereo not drawn)	-10.1%	13.1%	?	-20.3%	-13.5%	-26.7

From PubChem BioAssay
